Laboratory results as given in ChEMBL document CHEMBL2218924, “A broad activity screen in support of a chemogenomic map for kinase signalling research and drug discovery” (Biochem J, 2013).

The compounds below were run against Tyrosine-protein kinase ABL1 (Homo sapiens) (UniProt P00519). Settings: at 1 µM.
Tyrosine-protein kinase ABL1 (Homo sapiens), sequence (P00519 whole entry): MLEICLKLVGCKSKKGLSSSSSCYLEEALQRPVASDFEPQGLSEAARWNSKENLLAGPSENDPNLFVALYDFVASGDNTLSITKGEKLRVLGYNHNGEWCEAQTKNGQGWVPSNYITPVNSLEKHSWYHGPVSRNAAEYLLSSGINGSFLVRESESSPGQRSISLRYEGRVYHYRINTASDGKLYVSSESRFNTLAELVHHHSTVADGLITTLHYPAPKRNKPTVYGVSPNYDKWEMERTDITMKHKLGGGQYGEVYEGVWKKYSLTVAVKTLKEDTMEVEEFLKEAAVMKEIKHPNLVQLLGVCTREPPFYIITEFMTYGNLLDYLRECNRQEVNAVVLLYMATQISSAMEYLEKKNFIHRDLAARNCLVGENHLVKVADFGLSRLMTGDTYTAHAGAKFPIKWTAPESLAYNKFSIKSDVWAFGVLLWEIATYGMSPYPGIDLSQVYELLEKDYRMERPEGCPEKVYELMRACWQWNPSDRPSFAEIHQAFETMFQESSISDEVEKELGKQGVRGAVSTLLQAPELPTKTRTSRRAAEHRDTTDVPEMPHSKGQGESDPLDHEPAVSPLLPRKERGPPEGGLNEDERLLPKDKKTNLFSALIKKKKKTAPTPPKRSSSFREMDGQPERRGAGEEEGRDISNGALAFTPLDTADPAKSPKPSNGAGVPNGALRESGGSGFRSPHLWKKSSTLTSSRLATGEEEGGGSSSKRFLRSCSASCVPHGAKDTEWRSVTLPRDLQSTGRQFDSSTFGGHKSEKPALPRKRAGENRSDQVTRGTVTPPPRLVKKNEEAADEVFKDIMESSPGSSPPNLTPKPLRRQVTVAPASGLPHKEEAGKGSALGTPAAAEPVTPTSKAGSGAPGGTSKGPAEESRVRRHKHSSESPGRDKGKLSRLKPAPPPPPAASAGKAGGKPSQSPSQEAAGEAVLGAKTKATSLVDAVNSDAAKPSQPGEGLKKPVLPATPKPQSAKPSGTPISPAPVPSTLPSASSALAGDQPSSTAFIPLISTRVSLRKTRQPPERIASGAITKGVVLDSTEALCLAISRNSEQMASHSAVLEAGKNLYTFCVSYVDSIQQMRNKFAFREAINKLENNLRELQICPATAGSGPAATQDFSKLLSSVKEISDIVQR

SMILES | residual activity [%]
c1cc(-c2cnn3cc(-c4ccc(OCCN5CCCCC5)cc4)cnc23)ccn1 | 4
COC(=O)[C@@]1(O)C[C@H]2O[C@]1(C)n1c3ccccc3c3c4c(c5c6ccccc6n2c5c31)C(=O)NC4 | 80
O=C1c2ccccc2-c2nc3nnnn3nc21 | 107
O=[N+]([O-])/C=C/c1ccc2c(c1)OCO2 | 96
CC(C)[C@H](CO)Nc1nc(Nc2cccc(Cl)c2)c2ncn(C(C)C)c2n1 | 62
O=c1[nH]c2ccccc2n1C1CCN(Cc2ccc(-c3nc4cc5[nH]cnc5cc4nc3-c3ccccc3)cc2)CC1 | 114
COc1cc(OC)c(/C=C2\C(=O)Nc3ccccc32)c(OC)c1 | 104
CCn1cnc2c(Nc3cccc(Cl)c3)nc(N[C@@H]3CCCC[C@@H]3N)nc21 | 95
CC(C)(C)c1cc(C=C(C#N)C#N)cc(Br)c1O | 80
O=C1Nc2ccc3ncsc3c2/C1=C/c1c[nH]cn1 | 66
COc1cc2ncnc(Nc3ccc(OCc4ccccc4)cc3)c2cc1OC | 93
COc1ccc2c(c[n+](C)c3c4cc5c(cc4ccc23)OCO5)c1OC | 85
